# Experimental data from PubChem BioAssay.
# Active and inactive are the calls of the source.
# What was measured:
# Albumin (Bos taurus) = Albumin (Bos taurus) (UniProt P02769); assay: bovine serum albumin binders on microarray, profiling panel, artefact control for SMM control protein annotation, biochemical, small-molecule microarray, Alexa647 label, 635/667 nm fluorescence (AID 1118); conditions: BSA-A647 binding, fluorescence 635 nm, higher = more signal;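 note: score merges 667 nm emission intensity and signal-to-noise per printed compound spot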
# [1] = small-molecule microarray binders of probe aXIP, primary screen, biochemical, NeuroSMM set, 635/667 nm fluorescence (AID 1119); conditions: higher = more signal, called active from +8 up or from −8 down;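 note: probe is the protein aXip251-270 applied at 1 µg/mL to compound-printed slides; binding of probe to printed compounds measured as 667 nm fluorescence plus signal to noise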
# [2] = small-molecule binders of probe aNOTCH3, primary screen, biochemical, small-molecule microarray, 635/667 nm fluorescence (AID 1120); conditions: higher = more signal;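 note: probe is a biotin-tagged antibody raised against NOTCH3 rather than NOTCH3 protein; score merges spot fluorescence near 667 nm with spot signal to noise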
# [3] = small-molecule binders of probe aNOTCH2, primary screen, biochemical, small-molecule microarray, 635/667 nm fluorescence (AID 1121); conditions: higher = more signal;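 note: score merges feature fluorescence read at 667 nm with its signal to noise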
# [4] = target: Carbonic anhydrase 2 (Homo sapiens) (UniProt P00918); assay: CAII small-molecule binders, profiling panel, biochemical, small-molecule microarray, Alexa647-labelled CAII (AID 1122); conditions: CAII-A647 binding fluorescence, higher = more signal
# [5] = COS7 lysate on small-molecule microarray, probe aHis, 635 nm (AID 1123); conditions: COS7 cell lysate, fluorescence, higher = more signal;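 note: z-score combines 667nm fluorescence intensity with signal-to-noise per printed compound spot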
# [6] = compound binding in COS7 lysate, probe aLAP1, primary screen, cell lysate, small-molecule microarray (AID 1124); conditions: probe aLAP1, fluorescence, higher = more signal;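 note: lysate comes from COS7 cells expressing LAP1 and is applied at 0.3 µg/mL; score merges spot fluorescence near 667 nm with signal-to-noise over triplicate slides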
# Sam68 (KHDRBS1) = assay: Sam68 small-molecule binders, primary screen, biochemical, small-molecule microarray, 635 nm fluorescence (AID 1125); conditions: small-molecule microarray binding, higher = more signal;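 note: score merges 667 nm channel intensity with signal to noise over triplicate slides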
# [7] = tested on: Chordin-like protein 2 (CHRDL2); assay: CHRDL2 small-molecule binders, primary screen, biochemical, small-molecule microarray, 635 nm fluorescence (AID 1126); conditions: small-molecule microarray binding, fluorescence 635 nm; higher = more signal;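 note: printed compound slides probed with Chrdl2 protein at 4 µg/mL for 1 h at 4 C; score merges 667 nm emission intensity with signal to noise over three replicate slides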
# [8] = target: Concanavalin-A (Canavalia ensiformis) (UniProt P02866); assay: ConA small-molecule binders, primary screen, artefact control for SMM control protein annotation, biochemical, small-molecule microarray, Alexa647 label, 635 nm (AID 1127); conditions: ConA-A647 binding fluorescence, higher = more signal;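 note: z combines 667 nm emission intensity with signal-to-noise across three replicate slides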
# Chain of Concanavalin-A (Canavalia ensiformis) (P02866 whole entry, looked up): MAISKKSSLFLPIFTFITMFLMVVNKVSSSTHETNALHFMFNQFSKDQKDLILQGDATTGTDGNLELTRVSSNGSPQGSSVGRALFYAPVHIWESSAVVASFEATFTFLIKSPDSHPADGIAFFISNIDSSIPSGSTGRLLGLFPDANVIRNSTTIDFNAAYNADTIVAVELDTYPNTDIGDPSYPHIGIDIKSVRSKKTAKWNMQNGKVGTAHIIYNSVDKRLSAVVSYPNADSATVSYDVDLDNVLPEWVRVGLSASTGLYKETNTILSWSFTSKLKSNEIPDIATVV
# Chain of Albumin (Bos taurus) (P02769 whole entry, looked up): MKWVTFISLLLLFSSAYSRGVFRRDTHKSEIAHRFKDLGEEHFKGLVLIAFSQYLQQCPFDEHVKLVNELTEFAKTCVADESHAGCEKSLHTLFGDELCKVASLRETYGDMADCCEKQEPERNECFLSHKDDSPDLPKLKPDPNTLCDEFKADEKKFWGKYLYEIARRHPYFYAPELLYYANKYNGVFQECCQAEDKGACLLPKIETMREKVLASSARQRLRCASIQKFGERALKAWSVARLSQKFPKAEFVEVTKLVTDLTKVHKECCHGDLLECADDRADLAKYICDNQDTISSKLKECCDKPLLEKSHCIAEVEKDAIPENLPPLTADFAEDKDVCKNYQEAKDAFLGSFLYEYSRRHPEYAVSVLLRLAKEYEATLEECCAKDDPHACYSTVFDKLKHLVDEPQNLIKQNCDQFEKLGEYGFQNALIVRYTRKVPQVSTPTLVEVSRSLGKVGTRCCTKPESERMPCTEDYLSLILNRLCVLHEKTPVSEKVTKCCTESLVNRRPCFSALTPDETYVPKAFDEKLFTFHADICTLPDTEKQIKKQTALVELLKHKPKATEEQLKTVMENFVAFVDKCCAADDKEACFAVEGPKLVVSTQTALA
Structure (SMILES),composite z-score (Albumin (Bos taurus)),composite Z-score [1],composite z-score [2],composite z-score [3],composite z-score [4],composite z-score [5],composite z-score [6],composite z-score (Sam68 (KHDRBS1)),composite z-score [7],composite z-score [8]
C=CCC(OC(C)=O)[C@@H]1[C@@H](N(Cc2cccc3ccccc23)C(=O)c2ccc(C)cc2)c2cc(OCCCO)ccc2N1C(=O)Cc1ccc(OC)cc1 (stereo not given in full),0.15,-0.858 (inactive),0.114,-0.127,0.112,0.223,-0.0098,0.175,0.352,0.0517
CC(C)OC(=O)CC(=O)CC(O)c1ccc(C#N)cc1 (stereo not given),-0.181,0.0371 (inactive),-0.0377,0.174,0.0258,0.657,0.649,0.438,-1.19,-0.6
C=CCNC(=O)[C@@H]1[C@H]2C(=O)O[C@H](c3ccccc3)[C@H](c3ccccc3)N2[C@H](c2ccc(OCCO)cc2)[C@@]12C(=O)Nc1ccccc12,0.507,-0.551 (inactive),0.0773,-0.157,0.692,1.91,0.262,1.29,0.228,1.11
CC(C)CNC(=O)[C@@]1(c2ccc([N+](=O)[O-])cc2)CC(=O)N(CC23CC4CC(CC(C4)C2)C3)[C@@H]1c1ccc(CO)cc1I,-0.0275,0.493 (inactive),0.54,-0.0001,0.259,2.03,0.451,1.32,0.499,0.974
COCCOC(=O)N1C(=O)[C@@]2(c3ccccc31)[C@H](c1ccc(O)cc1)N1[C@H](c3ccccc3)[C@H](c3ccccc3)OC(=O)[C@H]1[C@@H]2C(=O)N1CCc2cc(OC)c(OC)cc2C1,-0.361,2.47 (inactive),0.128,0.0712,0.136,1.76,0.288,1.32,1.44,1.13
CC(C)CNC(=O)[C@@H]1c2ccccc2C(=O)N(Cc2cc(C(F)(F)F)cc(C(F)(F)F)c2)[C@H]1c1ccc(CO)cc1,-0.881,0.0089 (inactive),0.0596,0.127,0.5,0.361,0.0574,-0.636,-0.629,-0.928
C=C[C@H](COC(C)=O)N(Cc1ccc(OC(C)=O)c(OC)c1)S(=O)(=O)c1ccc(Br)cc1,0.777,0.365 (inactive),0.223,0.272,0.512,0.987,0.509,0.988,0.771,1.04
CC(C)c1ccc(NN2C(C(O)c3ccc(N(C)C)cc3)C=CC3C(=O)N(c4ccccc4)C(=O)C32)cc1 (stereo not given),0.961,-0.343 (inactive),0.432,0.0147,0.393,2.76,-0.161,1.29,-0.0118,1.16
C=CCN1C(=O)[C@]2(O[C@H](CCO)[C@@H]([Si](C)(C)c3ccc(OC)cc3)[C@@H]2C)c2cc(NC(=O)[C@H](C)O)ccc21,0.851,1.31 (inactive),0.0203,-0.0666,0.56,1.39,0.371,1.31,0.174,1.01
CN(C)CCCCCCNC(=O)[C@H]1C[C@H]2C(=O)N[C@@H](CCCCN)C(=O)N2[C@H]1c1ccc(O)cc1,0.987,5.54 (inactive),1.78,0.657,0.586,4.3,1.16,1.34,1.45,1.25
C=C(COC)C(=O)CC[C@H](OC(C)=O)c1cccc(OCCO)c1,-0.768,0.157 (inactive),-0.165,-0.154,0.358,0.451,0.775,0.151,-0.298,-0.935
CCOC(=O)[C@H]1C[C@H]2O[C@@]23C[C@H]1C(=O)N1CCCC1[C@@H]3O[Si](C)(C)C(C)(C)C (stereo not given in full),-0.505,0.545 (inactive),0.0203,-0.102,-0.123,0.178,-0.244,-0.445,-0.694,-1.61
CC(C)N1CC=CC23O[C@@H]4C=CCOC(=O)[C@@H]4[C@H]2C(=O)N(CCO)[C@@H]3C1=O (stereo not given in full),-0.0355,0.604 (inactive),-0.299,-0.14,0.9,1.29,-0.252,0.557,-1.59,-0.329
C=CCNC(=O)[C@@H]1[C@H]2C(=O)O[C@H](c3ccccc3)[C@H](c3ccccc3)N2[C@H](c2ccc(O)cc2)[C@@]12C(=O)N(C(=O)OCCOC)c1ccccc12,0.752,-0.155 (inactive),-0.0716,-0.143,0.519,2.23,0.334,1.28,-0.49,-0.18
CC(=O)NCCCC[C@@H]1NC(=O)[C@@H]2C[C@H](C(=O)NCCCCN(C)C)[C@H](c3ccc(O)cc3)N2C1=O,-0.503,0.48 (inactive),-0.292,-0.14,-0.0303,-0.089,0.765,-0.781,0.46,-0.612
O=C1O[C@H](c2ccccc2)[C@H](c2ccccc2)N2[C@H]1[C@@H](C(=O)NC[C@H](O)c1ccccc1)[C@]1(C(=O)Nc3ccc(C#CCCO)cc31)[C@H]2c1ccc(O)cc1,-0.746,1.33 (inactive),-0.0259,-0.14,-0.702,0.155,1.11,-0.317,-0.316,-0.743
